“And” between values parts separate entries of the source, which are not always exact repeats. Equal values may be shown once. Among all 5,500 compounds or so, about 2,000 (36%) were called active. Another 18% or so got no clear call; they are omitted. Rule as the data show it: active = normalized growth mostly below about 0.91 (no sharp cut-off); inconclusive = no clear call, values can overlap the other calls; inactive = mostly above about 0.92. The list shows a part of the results.
Assay: chemical genetic growth profiling, strain panel (AID 1159580);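 also: tested at 20 µM; growth read once vehicle control cultures reached saturation at 30 °C; 1 = growth at the plate median or of vehicle wells; lower values mean less growth of the strain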
Conditions: S. cerevisiae deletion strains, growth OD

Measured: normalized growth

COc1cc(NS(=O)(=O)c2ccc(N)cc2)nc(OC)n1
inactive: locus YAL021C, strain ccr4, hits give low values 0.976 | locus YAL026C, strain drs2, hits give low values 0.982 | locus YAL030W, strain snc1, hits give low values 0.976 | locus YBL061C, strain skt5, hits give low values 0.97 | locus YBR009C, strain hhf1, hits give low values 0.977 | locus YBR021W, strain FUR4, hits give low values 0.983 | locus YBR023C, strain chs3, hits give low values 0.977 | locus YBR171W, strain sec66, hits give low values 0.968 | locus YBR229C, strain ROT2, hits give low values 0.987 | locus YBR231C, strain swc5, hits give low values 0.971 | locus YBR279W, strain paf1, hits give low values 0.961 | locus YCL011C, strain gbp2, hits give low values 0.986 | locus YCL016C, strain dcc1, hits give low values 0.978 | locus YCL029C, strain bik1, hits give low values 0.978 | locus YCL061C, strain MRC1, hits give low values 0.97 | locus YCL069W, strain vba3, hits give low values 0.985 | locus YCR088W, strain abp1, hits give low values 0.962 | locus YDL005C, strain med2, hits give low values 0.979 | locus YDL035C, strain GPR1, hits give low values 0.976 | locus YDL040C, strain nat1, hits give low values 0.963 | locus YDL074C, strain BRE1, hits give low values 0.995 | locus YDL101C, strain DUN1, hits give low values 0.985 | locus YDL134C, strain PPH21, hits give low values 0.968 | locus YDL185W, strain tfp1, hits give low values 0.982 | locus YDL192W, strain arf1, hits give low values 0.984 | locus YDR001C, strain nth1, hits give low values 0.978 | locus YDR069C, strain doa4, hits give low values 0.957 | locus YDR101C, strain arx1, hits give low values 0.999 | locus YDR137W, strain rgp1, hits give low values 0.984 | locus YDR150W, strain NUM1, hits give low values 0.999 | locus YDR159W, strain sac3, hits give low values 0.933 | locus YDR162C, strain NBP2, hits give low values 0.98 | locus YDR195W, strain ref2 0.942 | locus YDR297W, strain sur2, hits give low values 0.983 | locus YDR318W, strain mcm21, hits give low values 0.989 | locus YDR334W, strain swr1, hits give low values 0.974 | locus YDR335W, strain msn5, hits give low values 0.981 | locus YDR388W, hits give low values 0.977 | locus YDR392W, strain spt3, hits give low values 0.984 | locus YDR502C, strain sam2, hits give low values 0.98 | locus YEL003W, strain gim4, hits give low values 0.991 | locus YEL037C, strain rad23, hits give low values 0.965 | locus YEL061C, strain CIN8 (second series), hits give low values 0.986 | locus YEL061C, strain CIN8, hits give low values 1 | locus YER015W, strain faa2, hits give low values 0.99 | locus YER016W, strain bim1, hits give low values 0.988 | locus YER110C, hits give low values 0.972 | locus YER111C, strain swi4, hits give low values 0.973 | locus YER155C, strain BEM2 (second series), hits give low values 0.95 | locus YER155C, strain BEM2, hits give low values 0.996 | locus YER167W, strain BCK2, hits give low values 0.977 | locus YFR010W, strain ubp6, hits give low values 0.976 | locus YGL078C, strain dbp3, hits give low values 0.985 | locus YGL086W, strain mad1, hits give low values 0.997 | locus YGL167C, strain pmr1, hits give low values 0.976 | locus YGL173C, strain kem1, hits give low values 0.951 | locus YGL227W, strain vid30, hits give low values 0.97 | locus YGL240W, strain doc1, hits give low values 0.97 | locus YGL248W, strain PDE1, hits give low values 1.01 | locus YGL253W, strain hxk2, hits give low values 0.977 | locus YGR078C, strain PAC10, hits give low values 1.01 | locus YGR135W, strain pre9, hits give low values 0.979 | locus YGR229C, strain SMI1, hits give low values 0.982 | locus YGR252W, strain gcn5, hits give low values 1.03 | locus YHR013C, strain ard1, hits give low values 0.988 | locus YHR027C, strain rpn1, hits give low values 0.981 | locus YHR030C, strain SLT2, hits give low values 0.986 and 0.975 | locus YHR079C, strain IRE1 (second series), hits give low values 0.991 | locus YHR079C, strain IRE1, hits give low values 0.978 | locus YHR094C, strain hxt1, hits give low values 0.98 | locus YHR129C, strain ARP1, hits give low values 0.985 | locus YHR142W, strain chs7, hits give low values 0.969 | locus YHR200W, strain rpn10, hits give low values 0.993 | locus YIL066C, strain RNR3, hits give low values 0.982 | locus YIL073C, strain SPO22, hits give low values 0.87 | locus YIL125W, strain kgd1, hits give low values 0.994 | locus YIR030C, strain dcg1, hits give low values 0.997 | locus YJL092W, strain hpr5, hits give low values 0.982 | locus YJL095W, strain BCK1 (second series), hits give low values 0.963 | locus YJL095W, strain BCK1, hits give low values 1.03 and 0.977 | locus YJL115W, strain asf1, hits give low values 0.966 | locus YJL129C, strain trk1, hits give low values 0.969 | locus YJL134W, strain LCB3, hits give low values 0.986 | locus YJL154C, strain vps35, hits give low values 0.965 | locus YJL164C, strain tpk1, hits give low values 1 | locus YJL166W, strain qcr8, hits give low values 0.978 | locus YJL168C, strain set2, hits give low values 0.989 | locus YJL187C, strain SWE1 (second series), hits give low values 0.994 | locus YJL187C, strain SWE1, hits give low values 0.976 | locus YJR043C, strain POL32, hits give low values 0.982

From PubChem BioAssay AID1159580 (chemical genetic matrix, 2015)
